Compounds with a hit are over-represented: about 2.9% of the library has one in this group of screens.
GRK2 inh: blocks RNA aptamer binding to human GRK2; inhibition of aptamer binding, % at 10 µM; bead flow cytometry, FAM-aptamer displacement from GRK2; AID 488847; P25098; 0.59% of 330,000 active;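 active means inhibition of aptamer binding above 40%, roughly 3 SD of noise, on plates passing a quality check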;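 further: median bead fluorescence of bound FAM aptamer so fluorescent compounds give negative values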
Beta2AR agonist: activates human beta-2 adrenergic receptor causing internalization; P07550; Am2.2-beta2AR cells, FAP receptor internalization, flow cytometry; response, % (concentration not given with the values); 0.43% of 340,000 active; AID 504454;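 active means response above a set limit, near 3 SD of response in nonfluorescent compounds, cut at about 42% in these data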
Target sequence (P07550 whole entry, looked up): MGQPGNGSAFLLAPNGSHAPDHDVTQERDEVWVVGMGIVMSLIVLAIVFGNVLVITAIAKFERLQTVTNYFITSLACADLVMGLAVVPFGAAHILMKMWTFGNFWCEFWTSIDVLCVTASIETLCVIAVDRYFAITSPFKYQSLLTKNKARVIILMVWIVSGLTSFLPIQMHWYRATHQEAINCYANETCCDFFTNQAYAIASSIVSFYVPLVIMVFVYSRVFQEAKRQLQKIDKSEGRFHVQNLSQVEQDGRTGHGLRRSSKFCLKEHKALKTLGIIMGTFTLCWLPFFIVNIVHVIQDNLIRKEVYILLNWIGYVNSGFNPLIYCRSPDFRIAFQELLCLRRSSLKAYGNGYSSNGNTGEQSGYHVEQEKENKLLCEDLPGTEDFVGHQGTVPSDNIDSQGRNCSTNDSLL
Exocytosis inh: blocks lytic granule exocytosis | inhibition, % at 10 µM | 0.66% of 360,000 active | TALL-104 LAMP-1 surface exposure, flow cytometry; cells stimulated with thapsigargin and PMA;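 active means inhibition above about 55%, limit read from the data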
NadD inh: inhibitors of Staphylococcus aureus NadD; purified NadD enzyme, colorimetric absorbance read-out; inhibition, % at 20 µM; 0.78% of 360,000 active; AID 602399; in the data active means inhibition above about 26%
PP1 counter: blocks human PP1-alpha phosphatase, a PP5 counter-screen; 0.9% of 320,000 active; inhibition, % at 6.7 µM; purified PP1alpha, OMFP fluorescence; P62136;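 active means inhibition above the mean inhibition of all tested compounds plus 3 SD, computed separately for each screening campaign, cut at about 15% in these data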
Granule exo CP1: blocks lytic granule exocytosis. AID 651954. inhibition, % at 10 µM. 11% of 1,500 active. TALL-104 cells, LAMP-1 externalization, flow cytometry; stimulated with PMA plus thapsigargin. shares compounds with Exocytosis inh; in the data active means inhibition above about 60%
Each line names hits and unclear results; the compound was inactive in the other large screens (follow-up assays come after a bar, where shown).

CCc1nc2ccc(C(=O)Nc3cc(-c4ccccc4)ccc3OC)cn2c1N(C=O)CCC(C)C	none (no result: GRK2 inh, Beta2AR agonist, PP1 counter)
CCCOc1ccc(Oc2nc(-c3ccncc3)nc3ccccc23)cc1	Exocytosis inh 93.7 | Granule exo CP1 inactive
CCCCN(C)Cc1c(C)[nH]c2ccccc2c1=O	Exocytosis inh 71 | Granule exo CP1 inactive
CCS(=O)(=O)c1ncc(Cl)c(C(=O)Nc2ccc(S(=O)(=O)N(C)c3ccccc3)cc2)n1	Exocytosis inh 56 | Granule exo CP1 inactive
CCCCCCN1C[C@H](n2cc(-c3ccc(F)cc3)nn2)[C@@H](O)C[C@@H]1c1ccc(Cl)cc1	Exocytosis inh 58 (no result: GRK2 inh, Beta2AR agonist, PP1 counter) | Granule exo CP1 inactive
COc1cc(CN2CCCC(C(=O)c3ccc4c5c(cccc35)CC4)C2)cc(OC)c1O (centres undefined)	Exocytosis inh 73 | Granule exo CP1 inactive
CCCC(=O)Nc1nc(C)c(-c2csc(Nc3cc(OC)ccc3OC)n2)s1	none
CCOC(=O)C1CCN(C(=O)CSc2ccccc2Cl)CC1	none
Brc1ccc2nc(-c3ccco3)c(Cc3ccsc3)n2c1	none (no result: GRK2 inh, Beta2AR agonist, PP1 counter)
COc1cccc(C2CC(c3cccs3)=NN2C(=O)CSc2nc3ccccc3s2)c1OC (centres undefined)	none
O=C(Nc1ccc([N+](=O)[O-])cc1)N1CCc2ccccc2C1	Exocytosis inh 85 | Granule exo CP1 inactive
Cc1sc2nc(SCC(=O)Nc3c(C)n(C)n(-c4ccccc4)c3=O)n(C)c(=O)c2c1C	none
Cc1ccc(S(=O)(=O)N(C)C)cc1NC(=O)C(C)OC(=O)/C=C/c1cccs1 (centres undefined)	none
COc1ccc(-c2nc(CN3CCN(c4cc(C)nc(C)c4)CC3)c(C)o2)c2ccccc12	Exocytosis inh 58 | Granule exo CP1 inactive
OCC1OC(n2cnc3c(NCCc4ccccc4)ncnc32)C(O)C1O (centres undefined)	none
COc1ccc(OCC(=O)Nc2cc(OC)ccc2N2CCCCC2)cc1	Exocytosis inh 67 | Granule exo CP1 inactive
COc1ccc(N2CCOCC2)c(NC(=O)c2cc3ccccc3o2)c1	Exocytosis inh 75 | Granule exo CP1 inactive
CCCCNC(=O)Cn1c(=O)oc2cc(S(=O)(=O)N3CC(C)CC(C)C3)ccc21 (centres undefined)	none
Cc1ccc(NC(=O)CSc2nnc3ccccn23)cc1S(=O)(=O)N1CCOCC1	Exocytosis inh 81 | Granule exo CP1 inactive
COc1ccc(CCN(C)c2ncnc3sccc23)cc1OC	none
O=C(NCCO)C(=O)Nc1cc2c3c(c1)CCC(=O)N3CCC2	none
CN(C)CCC(=O)c1ccc2c(c1)OCO2	Exocytosis inh 102 | Granule exo CP1 103
COc1ccc(CCNCc2ccccc2N2CCCC2)cc1	none
Cc1cc(C(=O)Nc2ccc3ccccc3c2)c(C)o1	none
Cc1cc(Nc2cc(Cl)cc(Cl)c2)nc(N)n1	Exocytosis inh 62 | Granule exo CP1 inactive
CC1CCCC(NC(=O)COC(=O)c2ccc3ncsc3c2)C1C (centres undefined)	none
CCOc1ccc(NC(=O)C2CCCN2S(=O)(=O)c2ccc(OCC)cc2)cc1 (centres undefined)	Exocytosis inh 55.7 | Granule exo CP1 inactive
COc1ccc(S(=O)(=O)N(C(=O)c2ccco2)c2cc3sc(=O)oc3c3ccccc23)cc1	Exocytosis inh 83 | Granule exo CP1 inactive
Cc1ccc(-c2nc(C(=O)NCCCN3CCOCC3)cc3c2[nH]c2ccccc23)cc1	Exocytosis inh 56, PP1 counter 15 | Granule exo CP1 inactive
CCOc1ncccc1C(=O)OCC(=O)Nc1ccc2c(c1)OCO2	none
Cc1cccc(NC(=S)NC2CC3CCCC(C2)N3Cc2cccs2)c1 (centres undefined)	none
COc1cc(C(=O)Nc2sc3c(c2C(=O)NCc2ccco2)CCCC3)cc(OC)c1OC	none
CCN1CCN(CCNC(=O)c2ccc3c(c2)N(Cc2ccc(F)cc2)C(=O)/C(=C/c2ccccc2)S3)CC1	none
CC(C)C[C@H]1CN(CCCC[C@H]2CNC(=O)C(=O)N2CCc2ccccc2)C(=O)C(=O)N1CCC1CCCCC1	none (no result: GRK2 inh, Beta2AR agonist, PP1 counter)
O=C(COC(=O)c1ccc(F)cc1F)Nc1ccc2c(c1)OCO2	none (no result: GRK2 inh, Beta2AR agonist, PP1 counter)
CCOC(=O)C1(CCOc2ccccc2)CCN(Cc2ccc(O)cc2)CC1	Exocytosis inh 56.5 | Granule exo CP1 inactive
O=C(NCCc1c[nH]c2ccccc12)C(=O)Nc1ccccc1	none
C[C@@H](OC(=O)N1CCCCC1)[C@H]1O[C@]2(C)CCCC[C@H]1O2	none
Cc1nn(Cc2ccc(F)cc2)c(C)c1NC(=O)c1cc(-c2ccc3c(c2)OCO3)on1	none (no result: NadD inh)
Cc1ccccc1Nc1n[nH]c(=S)s1	none (no result: GRK2 inh, Beta2AR agonist, PP1 counter)
S=c1[nH]nc(-c2cccs2)n1/N=C/c1c(Cl)cccc1Cl	none
Oc1cc(Br)ccc1C=Nc1ccc(N2CCCCC2)cc1	Exocytosis inh 64.8 | Granule exo CP1 inactive
CCOc1ccc2c(c1)C(C)=CC(C)(C)N2S(=O)(=O)c1ccc(NC(C)=O)cc1	Exocytosis inh 69 | Granule exo CP1 inactive
CC(C)NC(=O)N(C)C[C@H]1Oc2c(NC(=O)Nc3ccc(C(F)(F)F)cc3)cccc2C(=O)N([C@H](C)CO)C[C@@H]1C	Exocytosis inh 60 (no result: PP1 counter) | Granule exo CP1 inactive
O=C(Nc1nnc(C2=COCCO2)o1)c1ccc(Cl)cc1	none
Cc1ccc2nc(-c3ccc(N4C(=O)CC(N5CCN(CCO)CC5)C4=O)cc3)sc2c1 (centres undefined)	Exocytosis inh 66 | Granule exo CP1 62
CCOC(=O)c1cnc2ccc(OCC)cc2c1N(C)Cc1ccccc1	Exocytosis inh 102 | Granule exo CP1 79
CSc1ccccc1NC(=O)CN(C)C(=O)CCc1c[nH]c2ccccc12	Exocytosis inh 62 | Granule exo CP1 inactive
NC(=O)N/N=C/c1ccc(OCc2cccc(Cl)c2)cc1	none
Cc1cc(C)c(C)c(S(=O)(=O)Nc2cccc(-n3cnnn3)c2)c1C	Exocytosis inh 60 | Granule exo CP1 inactive
O=C1NC(=O)C2(CCc3ccccc32)N1 (centres undefined)	none
Cc1ccc(-c2nc3c(c(=O)[nH]c(=O)n3Cc3ccccc3)n2C)o1	Exocytosis inh 97.5 (no result: GRK2 inh, PP1 counter) | Granule exo CP1 inactive
COc1cccc(CNC(=O)C2CCN(S(=O)(=O)c3ccc(-n4cnnn4)cc3)CC2)c1	none
O=C(Cn1cc(C(F)(F)F)cc(Cl)c1=O)Nc1cccc(Cl)c1	none
COC(=O)c1c(NC(=O)c2nc3ccccc3s2)sc2c1CC(C)(C)NC2(C)C	Exocytosis inh 67 | Granule exo CP1 85

Assay outcomes (PubChem)
